ChEMBL document CHEMBL3988442, “University of Dundee, Small-Polar-MMV Screening Library” (2021)
Hit rate of the full screen: of about 48,000 compounds, about 13,000 (27%) showed an effect of 50% or more. This is one part of the list.

System: Wolbachia pipientis
Experiment: Anti-Wolbachia Cell-Based Screen
Assay type: functional
Set-up: scale not given: in the data most compounds retested in dose-response had high values
Settings: 5 µM

Which “Percent Effect” value does the source give for `COCC(NC(=O)NCc1cccc(Cl)c1)c1ccco1` (centres undefined) here?
Its value is 4.656%.

How did the “Percent Effect” value turn out when `CC(C)(C)c1nnc(NCC(=O)N2CCc3sccc3C2)s1` was run?
The value was 0.7468%.

Which “Percent Effect” value does the source give for `N#Cc1cccc(CN2CC[C@@H]3CN(c4ncccn4)CCO[C@@H]3C2)c1.O=C(O)C(F)(F)F` here?
Its value is 115.7%.

`Cc1nc(NC(=O)C(C)N2CCN(c3ccccc3F)CC2)sc1C` (centres undefined) was tested. Which “Percent Effect” value did it give?
The value was 2.631%.

Which “Percent Effect” value does the source give for `Cc1nc([C@@H]2C[C@H]3CN(Cc4ccc5c(c4)OCO5)C[C@H]3O2)no1` here?
Its value is -16.45%.

How did the “Percent Effect” value turn out when `CCCN(Cc1ccccn1)Cc1ccccc1OC` was run?
Its value is 8.723%.

How did the “Percent Effect” value turn out when `N#Cc1ncn(CCC(=O)Nc2cc(Cl)ccc2Cl)n1` was run?
Its value is 94.62%.

`COc1cccc(CCNC(=O)CCS(=O)(=O)C2CCCC2)c1` was tested. Which “Percent Effect” value did it give?
Its value is 1.804%.

How did the “Percent Effect” value turn out when `CC(Cn1cccn1)NC(=O)Nc1ccc(N(C)C)nc1` (centres undefined) was run?
The value was 1.644%.

Which “Percent Effect” value does the source give for `COCCN1CCOCC12CCN(c1ccc(C#N)cc1)CC2.O=C(O)C(F)(F)F` here?
Its value is 1.624%.

`CSCC(=O)Nc1ncc(I)cc1C` was tested. Which “Percent Effect” value did it give?
The value was -3.012%.

How did the “Percent Effect” value turn out when `CCC1CN(CC(=O)NCC(C)C)CCO1` (centres undefined) was run?
Its value is 14.46%.

For `CCN1Cc2nc(OC)c(CNC(=O)C3CCS(=O)(=O)CC3)cc2C1=O`, which “Percent Effect” value is on record?
The value was 82.23%.

With `Cc1cnn(CCC(=O)N2CCN(c3ccc(C#N)cn3)CC2)c1` as the compound, how does the “Percent Effect” value read?
The value was 122.4%.

With `O=C(c1ncc(F)cc1F)N1CCC(c2ncc[nH]2)CC1` as the compound, how does the “Percent Effect” value read?
Its value is 114.8%.

`c1coc(-c2nc(CNC3CCCNC3)no2)c1` (centres undefined) was tested. Which “Percent Effect” value did it give?
Its value is 116.1%.

How did the “Percent Effect” value turn out when `CCc1nnc(CN2CCCC(c3cc(C(F)(F)F)[nH]n3)C2)o1` (centres undefined) was run?
The value was -1.93%.

Which “Percent Effect” value does the source give for `Cc1ccc(CN2CCOC3(COCCN(C(C)C)C3)C2)s1.O=C(O)C(F)(F)F.O=C(O)C(F)(F)F` (centres undefined) here?
Its value is -2.418%.

`CCN1CC(C(=O)NCCOc2ccc3c(c2)OCO3)CC1=O` (centres undefined) was tested. Which “Percent Effect” value did it give?
Its value is 101.2%.

For `c1coc(-c2noc(CN3CCCC(Cn4cncn4)C3)n2)c1` (centres undefined), which “Percent Effect” value is on record?
The value was -0.1927%.

For `Cc1ccc(C(C(=O)NCCc2nc(C)cc(C)n2)N(C)C)cc1` (centres undefined), which “Percent Effect” value is on record?
The value was 11.55%.

For `CCC[C@@H]1CN(Cc2ccc3c(c2)OCCO3)C[C@H]1C(=O)O`, which “Percent Effect” value is on record?
Its value is -6.164%.

How did the “Percent Effect” value turn out when `CN(C(=O)c1cccnc1OCC(F)F)c1ccc2c(c1)CCO2` was run?
The value was -7.463%.

With `CC(C)CN1C(=O)CC[C@H]2CN(Cc3ncc[nH]3)CC[C@H]21` as the compound, how does the “Percent Effect” value read?
The value was -0.2124%.

How did the “Percent Effect” value turn out when `CCc1ccc(CN2C[C@@H](C(=O)O)[C@H](c3ccccc3OC)C2)o1` was run?
The value was -18.6%.

For `N#Cc1ccccc1CN(CC(N)=O)C1CCCC1`, which “Percent Effect” value is on record?
Its value is -5.252%.

How did the “Percent Effect” value turn out when `CS(=O)(=O)NC1CCN(Cc2coc(-c3ccccc3)n2)CC1` was run?
Its value is -0.3699%.

With `F[C@@H]1CN(Cc2ccccc2)C[C@@H]1OCc1nc2cnccc2[nH]1` as the compound, how does the “Percent Effect” value read?
Its value is -3.935%.

Which “Percent Effect” value does the source give for `CC(C)NC(=O)[C@@H]1CN(Cc2ccc3c(c2)OCO3)C[C@H]2OCC[C@H]21.O=C(O)C(F)(F)F` here?
Its value is -18.01%.

`Cc1nc(CN(C)C(=O)C2CCC(=O)N(CCN(C)C)C2)cs1` (centres undefined) was tested. Which “Percent Effect” value did it give?
Its value is 7.495%.

How did the “Percent Effect” value turn out when `CCCc1cc(=O)n(CC(=O)NC(C)C)c(-n2nc(C)cc2C)n1` was run?
The value was 152.6%.

How did the “Percent Effect” value turn out when `Fc1ccccc1CN1CCC(c2n[nH]c(C3CC3)n2)CC1` was run?
The value was -0.8499%.

`O=c1c2cccc(C(F)(F)F)c2ncn1CCN1CCNCC1` was tested. Which “Percent Effect” value did it give?
Its value is -10.29%.

How did the “Percent Effect” value turn out when `NC(=O)c1cc2c(nc1-c1ccc3c(c1)CCO3)CCC2` was run?
The value was 1.16%.

`CCC1(CO)CCCN(C(=O)c2cc(COc3ccccc3F)[nH]n2)C1` (centres undefined) was tested. Which “Percent Effect” value did it give?
The value was 110.4%.

How did the “Percent Effect” value turn out when `O=C(CNC(=O)N(Cc1ccoc1)C1CCCCC1)N1CCCC1` was run?
Its value is -3.863%.

How did the “Percent Effect” value turn out when `Cc1cnc(CN(C)C2CCN(CCc3cnn(C)c3)C2)o1` (centres undefined) was run?
The value was -1.466%.

How did the “Percent Effect” value turn out when `COc1cccc([S+]([O-])CC(=O)NCc2cc(F)cc(F)c2)c1` (centres undefined) was run?
The value was -14.98%.

With `CC(C)CC(c1nc(-c2cnn(C)c2)no1)N1CCCCC1=O` (centres undefined) as the compound, how does the “Percent Effect” value read?
The value was 17.74%.

`CN(C(=O)CN1CCCc2cc(F)cc(F)c21)c1ccccc1` was tested. Which “Percent Effect” value did it give?
Its value is -11.45%.

How did the “Percent Effect” value turn out when `CC(=O)NC1Cc2ccc(S(=O)(=O)NCCNc3ccccn3)cc2C1` (centres undefined) was run?
Its value is 74.28%.

Which “Percent Effect” value does the source give for `COc1cc(CN(C)C(=O)NCc2cccnc2OC)ccc1SC` here?
The value was -20.02%.

Which “Percent Effect” value does the source give for `COc1cccc(-c2noc(C3CCN(CC(N)=O)C3)n2)c1` (centres undefined) here?
The value was 113.2%.

With `Cc1ccc(S(=O)(=O)NC(=O)c2cccc3c2OCCO3)c(C)c1` as the compound, how does the “Percent Effect” value read?
The value was -13.25%.

`N#Cc1cccnc1Nc1ccc(N2CCC(C(N)=O)CC2)cc1` was tested. Which “Percent Effect” value did it give?
Its value is -22.12%.

`CC(C)=CCC1(CO)CCCN(S(=O)(=O)N2CCCC2)C1` (centres undefined) was tested. Which “Percent Effect” value did it give?
Its value is -19.27%.

For `CCn1c(C2CCCN(C(=O)C(C)(C)OC)C2)nn(CCN(C)C)c1=O` (centres undefined), which “Percent Effect” value is on record?
Its value is -8.02%.

`C=Cn1ncc(CN2C[C@@H]3C[C@@H](O)CN3C[C@@H]2Cc2ccccc2)c1C` was tested. Which “Percent Effect” value did it give?
Its value is 135.2%.

`CCOC[C@]12COC[C@H]1CN(Cc1ccc3c(c1)OCO3)C2.O=C(O)C(F)(F)F` was tested. Which “Percent Effect” value did it give?
Its value is 94.03%.

Which “Percent Effect” value does the source give for `COCCCC1(C(=O)O)CCCN(Cc2ccccc2C)C1` (centres undefined) here?
The value was -5.241%.

How did the “Percent Effect” value turn out when `Cc1nccc(NCc2cc3n(n2)CCCN(S(C)(=O)=O)C3)n1` was run?
Its value is -4.835%.

`O=C(NCc1nn(-c2ccccc2)c2c1CCC2)NC1CC1` was tested. Which “Percent Effect” value did it give?
The value was -2.781%.

How did the “Percent Effect” value turn out when `Cc1ccccc1N1CCCN(C(=O)CCCn2ccnc2C)CC1` was run?
Its value is 7.495%.

For `CC(C)NC(=O)CC(C)NC(=O)N(C)Cc1cc(Cl)cn1C` (centres undefined), which “Percent Effect” value is on record?
Its value is -3.888%.

Which “Percent Effect” value does the source give for `COCCCN1CCC(NC(=O)C2CC2)CC1` here?
Its value is -0.3398%.

`CCn1ncnc1C1CC(=O)NCc2nc(N3CCCC3)sc21` (centres undefined) was tested. Which “Percent Effect” value did it give?
The value was 88.25%.

For `COC(=O)C(NC(=O)CC(C)C)c1cc(F)ccc1F` (centres undefined), which “Percent Effect” value is on record?
Its value is 110.3%.

`COc1ccc(CC(=O)N2CCC(c3nncn3C)CC2)cc1F` was tested. Which “Percent Effect” value did it give?
Its value is -9.824%.

With `Cc1nc(C2CCCN(C(=O)CCCn3cccn3)C2)sc1C` (centres undefined) as the compound, how does the “Percent Effect” value read?
The value was 112.1%.

With `N#Cc1cccc(C(=O)N2CC[C@H]3[C@H]2CCN3CC2CCOCC2)c1.O=C(O)C(F)(F)F` as the compound, how does the “Percent Effect” value read?
The value was -18.46%.

With `CCN1Cc2cc(OC)ccc2N(CC(C)(C)O)CCC1=O` as the compound, how does the “Percent Effect” value read?
The value was 102.5%.

Which “Percent Effect” value does the source give for `COCC(=O)N[C@H](C)c1onc(-c2ccccc2)c1C(=O)O` here?
The value was -4.041%.

`CC(SCc1cc(Br)cc2cccnc12)C(N)=O` (centres undefined) was tested. Which “Percent Effect” value did it give?
Its value is -22.01%.

For `CC1CN(c2ccc(CNC(=O)c3ccn(C)c(=O)c3)cn2)CCO1` (centres undefined), which “Percent Effect” value is on record?
Its value is -2.154%.
